Molecules are shown by their SMILES. Values joined by “and” are separate entries in the source; they are usually repeats but may differ in a detail not shown here. Equal values may be shown once. Inconclusive results are not listed. Active and inactive are the calls of the source. Unless noted, calls come from the whole dose curve.

In PubChem BioAssay (Tox21) one finds Potency and outcome data, which are given here for 30 compounds.

Assay [1] is described as follows: qHTS assay to identify small molecule agonists of the sonic hedgehog signaling (Shh) pathway (AID 1259368).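 Note: NIH/3T3-derived 3T3Gli1-Luc cells carrying a stable Gli1-driven firefly luciferase reporter; series mostly up to about 92 µM; nearly all actives have a fitted effect of over 15% in size.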 Summed up:
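Quantitative high-throughput format using a Gli1-driven firefly luciferase reporter line derived from NIH/3T3 cells. After a 24 hr compound treatment at 37 C and 5% CO2, luminescence reported Gli1 response element activity.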
(In general: In qHTS, concentration-response curves come from the screen itself.)

Assay [2] in a line: qHTS assay to identify small molecule antagonists of the sonic hedgehog signaling (Shh) pathway (AID 1259369). Note: nearly all actives have a fitted effect of over 45% in size. Note: potency is the fitted concentration of half-maximal effect. In short, it runs like this:
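Stable Gli1-Luc reporter NIH/3T3 clone; quantitative HTS in stimulated mode with conditioned medium. Luminescence measured after 24hr compound treatment at 37 C.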

The target in assay [3] is Estrogen receptor beta (Homo sapiens) (UniProt Q92731). Description: qHTS assay to identify small molecule agonists of the estrogen receptor beta (ER-beta) signaling pathway (AID 1259377; active = well fitted activation curve with a large enough effect in the signal ratio in the repeat runs, not every such curve was filed as active; the % refers to the signal ratio). Summed up:
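Measured by fluorescence intensity from a B/G FRET beta-lactamase substrate (2 h, room temperature) in ER-beta-UAS-bla HEK293T cells treated with DMSO-dissolved compounds for 16 hr at 37C and 5% CO2.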

Assay [4] in a line: qHTS assay to identify small molecule agonists of the androgen receptor (AR) signaling pathway in the presence of an antagonist - cell viability counter screen (AID 1259379; active = well fitted curve in the direction sought with a large enough effect in the repeat runs; an effect the other way counts as inactive or inconclusive; note: nearly all actives have a fitted effect of over 25% in size; note: potency is the fitted concentration of half-maximal effect). Summed up:
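Nilutamide-containing (3.0uM final) MDA-kb2 cultures, 3,000 cells/well, were treated with compounds across 15 concentrations. After 16 hr at 37C with no CO2, cell viability was determined by CellTiter-Fluor fluorescence in the luciferase assay wells.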

The nature of assay [5]: qHTS assay to identify small molecule agonists of the estrogen receptor beta (ER-beta) signaling pathway - cell viability counter screen (AID 1259380; active = well fitted curve in the direction sought with a large enough effect in the repeat runs; an effect the other way counts as inactive or inconclusive; note: nearly all actives have a fitted effect of over 30% in size; note: potency is the fitted concentration of half-maximal effect). In short, it runs like this:
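Steps: plate ER-beta-UAS-bla HEK293T cells, rest 6 hr; add compounds in DMSO; incubate 16 hr at 37C, 5% CO2; add FRET substrate 2 hr; add CellTiter-Glo, wait 30 min at room temperature; read luminescence.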

Assay [6] is described as follows: qHTS assay to identify small molecule antagonists of the estrogen receptor beta (ER-beta) signaling pathway - cell viability counter screen (AID 1259382; active = well fitted curve in the direction sought with a large enough effect in the repeat runs; an effect the other way counts as inactive or inconclusive; note: nearly all actives have a fitted effect of over 55% in size; note: potency is the fitted concentration of half-maximal effect). In short, it runs like this: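 Viability is scored by CellTiter-Glo luminescence (30 min, room temperature) in ER-beta-UAS-bla HEK293T wells already read for reporter fluorescence. Compound exposure lasts 16 hr at 37C alongside 1nM 17-beta-estradiol in charcoal-stripped serum medium.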

For assay [7], the target named is Estrogen receptor (Homo sapiens) (UniProt P03372). Description: qHTS assay to identify small molecule agonists of the estrogen receptor alpha (ER-alpha) signaling pathway in the presence of an antagonist (AID 1259383). Note: top concentration of the series differs between compounds; nearly all actives have a fitted effect of over 15% in size. In short, it runs like this:
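Readout was ERE-driven luciferase luminescence in VM7Luc4E2 cells, which express full-length ER-alpha endogenously. Compounds were tested at 15 concentrations for 22hr alongside 10.0nM ICI-182,780 (final concentration).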

A short description of assay [8]: qHTS assay to identify small molecule agonists or antagonists of the thyroid stimulating hormone receptor (TSHR) signaling pathway - wild type cell line counter screen (AID 1259384). In short, it runs like this:
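Wild-type Hek293 cells, 800/well, 18 h at 37C, then compound with Ro20-1724 for 30 min RT. cAMP by HTRF (cAMP-d2/anti-cAMP cryptate), 1 h RT, fluorescence read. 15 concentrations, triplicates.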

The target of assay [9] is Androgen receptor (Homo sapiens) (UniProt P10275). Put plainly: qHTS assay to identify small molecule agonists of the androgen receptor (AR) signaling pathway in the presence of an antagonist (AID 1259381). Note: nearly all actives have a fitted effect of over 15% in size. Summed up: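 Reporter-gene luminescence from MDA-kb2 cells exposed 16hr at 37C (0% CO2) to 15-point compound titrations with 3.0uM final nilutamide as AR antagonist.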

For assay [10], the target named is Estrogen receptor beta (Homo sapiens) (UniProt Q92731). Put plainly: qHTS assay to identify small molecule antagonists of the estrogen receptor beta (ER-beta) signaling pathway (AID 1259378; active = well fitted inhibition curve with a large enough effect in the signal ratio in the repeat runs, not every such curve was filed as active; the % refers to the signal ratio; note: potency is the fitted concentration of half-maximal effect). In short, it runs like this:
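ER-beta-UAS-bla HEK293T cells in 2% charcoal-stripped FBS medium treated with compound plus 1nM final 17-beta-estradiol for 16 hr at 37C. Beta-lactamase reporter read by FRET substrate fluorescence after 2 hours at room temperature.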

Estrogen receptor beta (Homo sapiens), sequence (Q92731 whole entry, looked up): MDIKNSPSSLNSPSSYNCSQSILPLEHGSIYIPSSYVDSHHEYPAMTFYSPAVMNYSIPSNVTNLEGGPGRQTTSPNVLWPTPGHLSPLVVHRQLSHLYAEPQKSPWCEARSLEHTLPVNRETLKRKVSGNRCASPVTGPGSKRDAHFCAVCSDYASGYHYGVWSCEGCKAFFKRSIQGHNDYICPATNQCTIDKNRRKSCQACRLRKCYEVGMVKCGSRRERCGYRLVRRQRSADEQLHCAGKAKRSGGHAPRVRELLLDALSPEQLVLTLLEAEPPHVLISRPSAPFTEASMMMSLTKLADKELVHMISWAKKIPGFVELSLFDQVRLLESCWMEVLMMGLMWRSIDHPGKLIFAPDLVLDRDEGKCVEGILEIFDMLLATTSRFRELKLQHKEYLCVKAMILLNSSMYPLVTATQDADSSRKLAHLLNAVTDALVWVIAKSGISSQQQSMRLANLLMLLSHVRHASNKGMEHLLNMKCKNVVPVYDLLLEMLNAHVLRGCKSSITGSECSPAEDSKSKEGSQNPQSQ
Estrogen receptor (Homo sapiens), sequence (P03372 whole entry, looked up): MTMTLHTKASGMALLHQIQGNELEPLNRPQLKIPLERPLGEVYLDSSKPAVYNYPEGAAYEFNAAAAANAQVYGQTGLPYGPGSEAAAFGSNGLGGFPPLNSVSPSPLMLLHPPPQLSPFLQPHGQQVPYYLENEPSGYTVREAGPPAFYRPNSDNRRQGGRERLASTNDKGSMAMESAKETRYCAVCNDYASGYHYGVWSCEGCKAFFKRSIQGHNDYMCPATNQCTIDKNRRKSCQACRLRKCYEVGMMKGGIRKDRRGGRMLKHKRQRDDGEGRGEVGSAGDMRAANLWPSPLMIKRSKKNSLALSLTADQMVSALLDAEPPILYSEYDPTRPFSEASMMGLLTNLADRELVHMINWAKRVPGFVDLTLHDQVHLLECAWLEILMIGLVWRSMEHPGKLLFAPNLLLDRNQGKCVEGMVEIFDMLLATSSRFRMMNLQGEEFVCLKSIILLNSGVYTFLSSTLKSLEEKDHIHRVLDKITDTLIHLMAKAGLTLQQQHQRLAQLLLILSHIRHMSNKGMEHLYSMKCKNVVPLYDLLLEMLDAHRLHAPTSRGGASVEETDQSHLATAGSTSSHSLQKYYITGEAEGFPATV
Androgen receptor (Homo sapiens), sequence (P10275 whole entry, looked up): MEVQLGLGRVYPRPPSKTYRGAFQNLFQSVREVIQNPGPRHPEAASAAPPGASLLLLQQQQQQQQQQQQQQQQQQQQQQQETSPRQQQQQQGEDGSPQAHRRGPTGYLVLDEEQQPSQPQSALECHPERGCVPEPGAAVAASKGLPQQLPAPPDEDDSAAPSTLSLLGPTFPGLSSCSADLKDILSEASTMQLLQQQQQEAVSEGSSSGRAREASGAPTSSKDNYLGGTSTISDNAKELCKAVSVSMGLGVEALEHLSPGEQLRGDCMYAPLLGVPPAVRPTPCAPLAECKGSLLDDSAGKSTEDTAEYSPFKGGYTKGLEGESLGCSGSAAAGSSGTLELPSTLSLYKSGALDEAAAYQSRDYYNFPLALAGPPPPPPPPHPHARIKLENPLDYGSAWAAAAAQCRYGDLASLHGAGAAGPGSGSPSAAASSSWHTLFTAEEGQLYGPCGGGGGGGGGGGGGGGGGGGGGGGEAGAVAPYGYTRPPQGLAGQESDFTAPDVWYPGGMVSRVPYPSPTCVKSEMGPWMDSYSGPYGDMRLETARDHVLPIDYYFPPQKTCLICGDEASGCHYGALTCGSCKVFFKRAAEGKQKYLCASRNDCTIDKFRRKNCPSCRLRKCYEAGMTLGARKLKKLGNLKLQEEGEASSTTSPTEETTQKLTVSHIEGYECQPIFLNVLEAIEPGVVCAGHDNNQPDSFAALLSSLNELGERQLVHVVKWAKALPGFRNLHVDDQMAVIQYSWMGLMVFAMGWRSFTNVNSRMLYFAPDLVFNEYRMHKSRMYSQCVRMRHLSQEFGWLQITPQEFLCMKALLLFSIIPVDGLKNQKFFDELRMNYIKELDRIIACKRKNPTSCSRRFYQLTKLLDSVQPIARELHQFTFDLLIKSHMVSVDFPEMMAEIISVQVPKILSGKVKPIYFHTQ

Regarding `C=C(C)C(=O)OCCCCCCCCCCCCC`, the Potency entry in assay [1], in [2], in assay [3], in assay [4], in assay [5] and in assay [6] was “inactive” throughout. For the same compound, the Potency result in assay [7] was “inactive”. In assay [8], the compound was classed as inactive.
With `CC(C)=CCC1C(=O)N(c2ccccc2)N(c2ccccc2)C1=O`, the Potency result in [1], in assay [2], in [3], in [4], in assay [5] and in assay [6] was “inactive” in each case. Further, the Potency entry in assay [7] is “inactive”. Moreover, the result in [8] was inactive.
Consider `CCCCCC[C@@H](O)C/C=C\CCCCCCCC(=O)O`, for which the Potency entry in assay [1], in [2], in [3] and in assay [4] was “inactive” each time. The outcome in assay [8] was inactive.
Regarding `C[C@@H]1CC(=O)NN=C1c1ccc(NN=C(C#N)C#N)cc1`, the Potency result in assay [1], in assay [5], in assay [9], in [6] and in assay [7] was “inactive” in each case. Besides, the Potency in [2] was 13.3 µM (active); in assay [4] it was 23.7 µM (active) and 13.3 µM (active). The outcome in assay [8] was inactive.
As for `COC(=O)c1nc(Cl)c(Cl)nc1N`, the Potency entry in assay [1] and in [7] was “inactive” throughout. The Potency in assay [2] was 0.75 µM (active); in assay [4], 29.8 µM (active); in [5], 29.8 µM (active). Besides, the compound was classed as inactive in [8].
`Brc1cc(Br)c(Oc2cc(Br)c(Br)cc2Br)cc1Br`: the Potency result in [1], in assay [2], in assay [10], in assay [4] and in [7] was “inactive” throughout. In addition, the Potency in assay [5] was 29.9 µM (active). In addition, in [8], the outcome was inactive.
`NC1[C@H]2CN(c3nc4c(cc3F)c(=O)c(C(=O)O)cn4-c3ccc(F)cc3F)C[C@@H]12` (stereo not given in full): the Potency entry in assay [1], in assay [4], in assay [5], in assay [9], in assay [6] and in [7] was “inactive” each time. Besides, the Potency in assay [2] is 29.8 µM (active). In assay [8], the call was inactive.
Regarding `O=[N+]([O-])c1cc(C2CCCCC2)c(O)c([N+](=O)[O-])c1`, the Potency entry in assay [1], in assay [5], in assay [9], in assay [6] and in assay [7] was “inactive” each time. The Potency was 1.08 µM (active) in [2] and 24.3 µM (active) in assay [4]. In addition, the compound was called inactive in assay [8].
Take `CC(C)COCC(CN(Cc1ccccc1)c1ccccc1)N1CCCC1` (stereo not given): the Potency entry in [1] and in [7] was “inactive” throughout. For the same compound, the Potency in assay [2] was 26.6 µM (active); in [4], 26.6 µM (active); in assay [5], 29.8 µM (active); in assay [6], 21.1 µM (active).
For `CC(=O)Oc1ccc([N+](=O)[O-])cc1CCl`, the Potency entry in [1], in assay [2], in assay [5] and in assay [6] was “inactive” in each case. Further, the Potency in assay [4] was 30.6 µM (active). Besides, the outcome in assay [8] was inactive.
Regarding `O=C(O)c1ccc(OCCCOc2ccc(C(=O)O)cc2)cc1`, the Potency result in assay [1], in assay [2], in assay [10], in assay [4], in assay [5] and in [6] was “inactive” throughout. The compound was classed as inactive in assay [8].
In the case of `CCOC(=O)c1ccc(O)c(O)c1`, the Potency result in [1], in [4], in assay [5], in [6] and in assay [7] was “inactive” in each case. Also, the Potency in assay [2] is 29.8 µM (active). Also, the compound was called inactive in assay [8].
For `CN1CCCC(CC2c3ccccc3Sc3ccccc32)C1` (stereo not given), the Potency result in assay [1] and in [7] was “inactive” throughout. For the same compound, the Potency in assay [2] was 6.68 µM (active); in assay [10] it was 13.3 µM (active); in assay [5], 18.8 µM (active); in assay [6], 11.9 µM (active). In assay [8], the outcome was inactive.
With `CN1C(=O)c2ccccc2C1=O`, the Potency entry in assay [1], in [10], in assay [4], in assay [5] and in assay [6] was “inactive” each time. The Potency in assay [2] was 43.3 µM (active). In [8], the compound was called inactive.
As to `O=C(O)c1cccc(-c2noc(-c3ccccc3F)n2)c1`, the Potency entry in assay [1] and in assay [4] was “inactive” each time. Moreover, the Potency in assay [2] was 0.237 µM (active); in [5], 26.6 µM (active). For the same compound, in assay [8], the outcome was inactive.
For `CCC(C)COC(C)=O` (stereo not given), the Potency entry in assay [1], in [2], in assay [4], in assay [5], in assay [6] and in assay [7] was “inactive” in each case. The outcome in assay [8] was inactive.
With `O=C=Nc1ccc(Cl)c(Cl)c1`, the Potency result in assay [1], in [2] and in assay [4] was “inactive” in each case. In addition, the Potency in [5] is 47.8 µM (active). In [8], the compound was classed as inactive.
On to `COc1cc(Nc2c(C#N)cnc3cc(OCCCN4CCN(C)CC4)c(OC)cc23)c(Cl)cc1Cl`, for which the Potency result in assay [1] and in [6] was “inactive” throughout. Further, the Potency in assay [2] is 13.3 µM (active); in assay [4] it was 29.8 µM (active); in assay [5], 33.5 µM (active). Further, in assay [8], the compound was classed as inactive.
Consider `CC(C)C[C@H](NC(=O)[C@H](CCc1ccccc1)NC(=O)CN1CCOCC1)C(=O)N[C@@H](Cc1ccccc1)C(=O)N[C@@H](CC(C)C)C(=O)[C@@]1(C)CO1`, for which the Potency result in assay [1] and in assay [7] was “inactive” each time. Moreover, the Potency in assay [2] was 0.0119 µM (active); in assay [4] it was 1.19 µM (active); in [5], 0.266 µM (active). Further, the call in assay [8] was inactive.
Consider `CNC(=O)c1cnn(-c2nc(N)c3ncn([C@@H]4O[C@H](CO)[C@@H](O)[C@H]4O)c3n2)c1`, for which the Potency entry in [1], in assay [2], in assay [4], in [5], in assay [6] and in assay [7] was “inactive” in each case. In addition, the call in assay [8] was inactive.
Turning to `CCOC(=O)c1ccc(I)cc1`, the Potency entry in assay [1], in [2], in [4], in [5], in [6] and in assay [7] was “inactive” throughout. For the same compound, the compound was classed as inactive in assay [8].
As to `CN1C[C@H](C(=O)N[C@]2(C)O[C@@]3(O)[C@@H]4CCCN4C(=O)[C@H](Cc4ccccc4)N3C2=O)C[C@@H]2c3cccc4[nH]cc(c34)C[C@H]21`, the Potency result in [1], in [2], in [3] and in [7] was “inactive” in each case. Besides, the result in assay [8] was inactive.
With `C(=C\c1ccccc1)/c1ccccc1`, the Potency result in [1], in assay [2], in [4], in assay [5], in assay [6] and in assay [7] was “inactive” each time. In addition, the outcome in assay [8] was inactive.
Take `O=C(OC(=O)c1ccccc1)c1ccccc1`: the Potency result in assay [1], in [2], in assay [4], in [5], in assay [9] and in [6] was “inactive” each time. Also, the Potency result in assay [7] was “inactive”. Also, the compound was called inactive in assay [8].
`Cc1ccco1`: the Potency result in assay [1], in assay [2], in assay [4], in assay [5], in assay [6] and in assay [7] was “inactive” each time. Also, in assay [8], the outcome was inactive.
With `O=C1c2ccccc2C(=O)C1c1nc2ccccc2c(Br)c1O`, the Potency entry in assay [1], in [2], in assay [10], in assay [5] and in assay [6] was “inactive” throughout. Further, the compound was called inactive in assay [8].
With `C=COCC(C)C`, the Potency result in assay [1], in assay [2], in [4], in [5] and in assay [6] was “inactive” in each case. Moreover, in assay [8], the compound was called inactive.
With `CCOc1ccccc1O[C@H](c1ccccc1)[C@H]1CNCCO1`, the Potency result in assay [1], in assay [2], in assay [4], in [5], in [6] and in assay [7] was “inactive” in each case. In addition, the compound was called inactive in assay [8].
For the compound `COc1ccc(OC(=O)N(CC(=O)O)Cc2ccc(OCCc3nc(-c4ccccc4)oc3C)cc2)cc1`, the Potency result in assay [1], in assay [2], in [4], in assay [6] and in assay [7] was “inactive” in each case. In addition, the Potency is 23.7 µM (active) in assay [10] and 16.8 µM (active) in [5]. Moreover, in assay [8], the compound was classed as inactive.
With `c1csc(SSc2cccs2)c1`, the Potency entry in assay [1] and in assay [3] was “inactive” each time. The Potency in [2] and in assay [5] was 13.7 µM (active) throughout. In [8], the outcome was inactive.
